# Laboratory results taken from ChEMBL document CHEMBL4513216, “Probing the Open Global Health Chemical Diversity Library for Multistage-Active Starting Points for Next-Generation Antimalarials” (ACS Infect Dis, 2020).
# In all, about 69,000 compounds went through this assay and about 8,600 (12%) showed an effect of 50% or more. The sample as a whole holds a higher share of strong results than the screen did.
# System: Plasmodium berghei
# Experiment: Screen against P. berghei liver stage (PbLuc), transformed with Luciferase, at 10uM
# Type: functional, HepG2
# Conditions: tested at 10 uM
row,Structure (SMILES),INHIBITION [%]
1,CC(C)N1CC(NC(=O)c2ccc(Cl)s2)CC1=O (stereo not given),83.8
2,CCCn1cc(-c2cc(-c3c[nH]cn3)c(C#N)c(N)n2)c(C)n1,-8.47
3,CCN1CCCC1CNCc1cc2cc(C)c(C)cc2[nH]c1=O (stereo not given),-29.9
4,CC(C)NC(=O)c1cc2c(s1)CCN2c1ncccn1,-21.3
5,CCn1cc(CN(C)S(=O)(=O)c2ccccc2)cn1,35.8
6,Cc1ccc(C(N)c2cccc(S(C)(=O)=O)c2)c(C)c1 (stereo not given),-24.2
7,Cc1ccnc(OC[C@@]23CCO[C@@H]2CCN(c2ncc(F)cn2)C3)n1,16.9
8,C1CN(c2nc3c(c(NC4CC4)n2)CN(CC2CCOC2)CC3)CCO1 (stereo not given),-39.4
9,Cc1c(Cl)c(C(F)(F)F)nn1C(C)C(=O)NC1CCN(C)CC1 (stereo not given),26.8
10,Cc1noc(-c2ccnc(Oc3ccc(CN4CCCC4)cc3F)c2)n1,87.4
11,OCC1CCC2(CC1)CN(Cc1ccccc1F)Cc1ccccc1O2 (stereo not given),53.5
12,CC(C)Oc1ccccc1C1CC(=O)Nc2c1cnn2C (stereo not given),-31.6
13,N#CCCCOc1cccnc1NC(=O)CCC1CCCC1,-12.1
14,Cc1nc(-c2nnc[nH]2)sc1C(=O)N1CCCC1c1cccs1 (stereo not given),-81.2
15,Cc1noc(NC(=O)c2ccc(C#N)cc2)n1,-0.96
16,CC1CCC(NC(=O)c2nn(C)cc2I)CC1 (stereo not given),-32.5
17,O=C(NCc1ccncc1)C1CN(c2nc3ccccc3s2)CCN1 (stereo not given),30.4
18,O=C(CC1CCCC1)NCCn1ccc(-c2ccncc2)n1,36.3
19,COc1ccc(F)c(CN2CCCC(O)(CNCc3ccoc3)C2=O)c1 (stereo not given),34.1
20,Cc1cnc(N2C[C@H]3CCCC(N(C)Cc4ccccn4)[C@H]3C2)nc1 (stereo not given in full),55.7
21,COCCN1C(=O)[C@@H]2CC[C@H]1CN(c1ncccn1)C2,-33.4
22,CS(=O)(=O)N1CCO[C@@H]2CN(C(=O)c3cccnc3)C[C@@H]2C1,2.7
23,CN(C)c1ncc(-c2ccc(C(N)=O)cc2)c(C2CNCCO2)n1 (stereo not given),-28.9
24,Cc1cc(C)n(-c2cncc(NCCNC(=O)c3cccnc3)n2)n1,31.9

row,Structure (SMILES),INHIBITION [%]
1,Cc1cc(NC(=O)c2ccc(-n3ncc(C#N)c3N)cc2)n(C)n1,11.2
2,COCCNC(=O)c1ccc2c(=O)n3c(nc2c1)CCCC3,54.9
3,Cc1nn(C)c(C)c1C1COCCN1C(=O)CCc1ccccc1 (stereo not given),5.7
4,Cn1cc(CN2CCC3(CC2)CC(Nc2nccs2)CO3)cn1 (stereo not given),13.6
5,Cc1ccc(CN2CCC[C@@H]3CN(C(=O)c4ccco4)C[C@@H]32)s1,-2.25
6,CC(C)c1nc(CN2CCCC(Cn3cncn3)C2)cs1 (stereo not given),31.2
7,COc1cccc(N2CCN(CCC(=O)NC3CCCC3)CC2)c1,24.5
8,O=C(c1cccnc1)N1CCN(CC2CC2)c2ncccc2C1,-18.4
9,O=C(NC1CCN(c2ncccn2)CC1)c1cccc(-n2ccnc2)c1,-2.94
10,c1ccc(CN2CCc3ncnc(-c4ccncc4)c3CC2)nc1,46.2
11,Cc1ccc(-c2ccnc(N3CCC4(CC3)CNC(=O)O4)n2)c(C)n1,30.9
12,O=C(NCCN1CCCS1(=O)=O)c1scnc1Cl,40.2
13,CCS(=O)(=O)NCC(Cc1cccc(F)c1)N1CCNC1=O (stereo not given),23.1
14,C[C@H]1CN(CC2CCOCC2)C[C@@]12CCN(Cc1cccnc1)C2=O,3.81
15,COCCN1CCC2(CCC(=O)N2Cc2csc(C)n2)CC1,-45.8
16,COc1ccc(F)cc1C(C)NC(=O)NCCCn1cncn1 (stereo not given),11.9
17,Cc1nc2c(c(NCc3ccc(-c4ccccn4)s3)n1)CCNCC2,32.2
18,CCN(C(=O)CCn1cccn1)C1CC1,36.2
19,CN1CCC2(CCCN(S(=O)(=O)c3ccc(-c4cnco4)s3)C2)C1 (stereo not given),37.3
20,Cc1noc(C2CCCN(C(=O)c3ccc(Br)o3)C2)n1 (stereo not given),60.5
21,CCc1ccsc1C(=O)N1CCCN(Cc2cnn(CC)c2)CC1,58.5
22,COC(=O)CCNC(=O)c1nc(NS(=O)(=O)c2ccccc2)sc1C,32.2
23,CCc1nnsc1-c1nc(C(C)C)nn1-c1ccc2c(c1)OCO2,12.4
24,CN(Cc1ccoc1)C(=O)Cn1ncc(N(C)C)cc1=O,50.5

row,Structure (SMILES),INHIBITION [%]
1,OCCOc1cc(F)ccc1NCc1ccc(F)c(F)c1,-16.8
2,Cc1nc(CN2CCCC(c3nc(C)n4c(C)c(C)sc34)C2)co1 (stereo not given),19.6
3,CCC(C)c1cc(C(=O)N(CC(=O)NC)c2cccc(F)c2)on1 (stereo not given),3.04
4,Cn1cc(C#N)c(=O)n(CC(O)c2ccccc2F)c1=O (stereo not given),-4.185
5,Cc1cc(F)c(C(C(=O)O)N2CCN(Cc3ccccn3)CC2)cc1Cl (stereo not given),66.6
6,CN1CCCC2(CC1)CCN(C(=O)CCc1ccccc1F)CC2,80
7,O=C([C@H]1CC[C@@H]2[C@@H](CCN2C2CCCC2)O1)N1CCOCC1,-3.26
8,Cc1cc(C[C@@H]2COC[C@H]2NCc2ccc(Cl)c(Cl)c2)on1,50.8
9,CC(=O)Nc1nc(C(=O)N2CCCC(n3ccnc3)C2)cs1 (stereo not given),31.9
10,Cc1nc(COC(=O)c2cccc3c2OCCO3)cs1,48.8
11,CCC(CO)N(Cc1ccc(F)cc1)Cc1c(C)nn(C)c1Cl (stereo not given),-8.66
12,CO[C@H]1CN(C(=O)c2nc(-c3ccccc3)[nH]c2C)CC[C@H]1N,5.78
13,Cc1nnc2ccc(N3CCC4(CCOC4)C3)nn12 (stereo not given),9
14,CNc1cc(CNC(=O)c2ccccc2OC)nc(-c2ccncc2)n1,23.4
15,Cc1ccc2c(c1)SCC(=O)N2Cc1noc(C2CC2)n1,-0.578
16,Cc1[nH]c2ccc(Cl)cc2c1CCNc1ncnc2c1CCNC2,92.5
17,c1cnn(Cc2nnc3n2CCCN(CC2CCOCC2)C3)c1,27.9
18,Cc1ccoc1C1=NNC(=CN2CCn3c(nnc3C(C)C)C2)O1,15.3
19,O=C(NCc1ccccc1)N1CCc2ncnc(NC3CC3)c2CC1,40.3
20,Cc1cc(C(=O)Nc2ccn(CCCN3CCCC3)n2)c(C)o1,18.2
21,Cc1ncnc(NCC(C)N(C)c2ccccc2)c1C (stereo not given),68.6
22,CCSc1ncc(-c2cc(C3CC3)nc(N)c2C#N)cn1,52.8
